These results are taken from PMC4336329 (PLoS ONE, 2015).

Hit rate of the full screen: of about 310,000 compounds, about 14,000 (4.5%) showed an effect of 50% or more. The effect is printed as a negative number. The full list was thinned out, with strong results kept by preference.
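Also: peak tail current of the secondary pulse compared with the same well before compound.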

For this assay, the target named is human ether-à-go-go-related gene (hERG) potassium channel (human, UniProt Q12809). The assay is described as follows: primary screen, population patch clamp on CHO cells stably expressing hERG; higher = less effect of the substance.
Sequence of human ether-à-go-go-related gene (hERG) potassium channel (Q12809 whole entry, looked up): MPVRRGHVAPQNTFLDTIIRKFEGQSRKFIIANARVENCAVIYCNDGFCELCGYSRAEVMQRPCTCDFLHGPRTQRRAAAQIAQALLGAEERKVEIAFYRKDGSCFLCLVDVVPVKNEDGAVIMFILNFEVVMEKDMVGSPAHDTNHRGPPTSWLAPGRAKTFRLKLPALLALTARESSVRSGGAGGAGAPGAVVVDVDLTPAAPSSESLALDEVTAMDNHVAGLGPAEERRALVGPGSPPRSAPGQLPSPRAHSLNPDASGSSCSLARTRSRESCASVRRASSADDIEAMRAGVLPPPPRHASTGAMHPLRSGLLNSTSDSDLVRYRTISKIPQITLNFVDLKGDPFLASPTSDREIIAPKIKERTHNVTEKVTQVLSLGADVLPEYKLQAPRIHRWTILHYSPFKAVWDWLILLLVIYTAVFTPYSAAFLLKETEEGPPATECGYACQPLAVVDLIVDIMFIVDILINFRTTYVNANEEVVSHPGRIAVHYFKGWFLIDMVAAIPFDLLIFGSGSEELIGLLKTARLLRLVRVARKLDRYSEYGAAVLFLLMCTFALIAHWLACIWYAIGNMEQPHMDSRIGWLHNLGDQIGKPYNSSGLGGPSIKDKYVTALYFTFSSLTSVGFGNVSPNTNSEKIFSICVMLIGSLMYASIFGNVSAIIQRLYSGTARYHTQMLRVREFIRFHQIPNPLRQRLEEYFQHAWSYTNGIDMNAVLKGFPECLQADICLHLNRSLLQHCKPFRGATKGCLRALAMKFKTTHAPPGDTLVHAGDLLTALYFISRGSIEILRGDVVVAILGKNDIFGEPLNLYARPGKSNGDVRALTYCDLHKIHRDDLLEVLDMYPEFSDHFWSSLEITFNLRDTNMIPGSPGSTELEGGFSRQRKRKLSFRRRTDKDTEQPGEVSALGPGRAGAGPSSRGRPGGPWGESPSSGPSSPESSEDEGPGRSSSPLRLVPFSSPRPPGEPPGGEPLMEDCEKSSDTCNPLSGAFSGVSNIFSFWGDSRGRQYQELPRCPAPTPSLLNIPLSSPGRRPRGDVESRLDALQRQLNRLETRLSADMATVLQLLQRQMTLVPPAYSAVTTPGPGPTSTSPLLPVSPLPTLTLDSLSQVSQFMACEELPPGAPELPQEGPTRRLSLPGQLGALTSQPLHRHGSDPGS
Consider `Cc1ccc(NC(=O)C2(NC(=O)c3cccc(N4C(=O)CSC4c4ccccc4)c3)CCCCC2)cc1` (stereo not drawn), for which the “hERG current change (%, negative = inhibition) at 10uM” value is 2.72%.
Take `Cc1ccccc1S(=O)(=O)Cc1ccc(C(=O)NC2CCCCCC2)o1`: the “hERG current change (%, negative = inhibition) at 10uM” value is recorded as -31.9%.
In the case of `C/C(=N\NC(=O)c1ccc(NS(=O)(=O)c2cccs2)cc1)c1ccccc1`, the “hERG current change (%, negative = inhibition) at 10uM” value worked out at 22.3%.
To `O=C(C1CCCN(Cc2cccnc2)C1)N1CCCCC1.O=C(O)C(=O)O` (stereo not drawn) belongs 7.77%.
To `COc1ccc(N2CCN(c3oc(-c4ccco4)nc3C#N)CC2)cc1` belongs -47.9%; to `N=c1c(S(=O)(=O)c2ccccc2)cc2c(=O)n3ccccc3nc2n1Cc1cccnc1`, -59.2%; to `CCCc1ccc(OCC(=O)NNC(=O)c2cccnc2)cc1`, -10.9%.
For `Cn1nccc1C(=O)Nc1ccn(C23CC4CC(CC(C4)C2)C3)n1` the value was -11.6%; for `COc1ccc(-c2nc(C#N)c(NCCCN3CCOCC3)o2)cc1`, -13%; for `Cc1cc(C(F)(F)F)nn1CC(=O)Nc1ccc2c(c1)OCO2`, -2.91%.
As to `O=C(NCC1CCCO1)C1CCN(C(=O)c2ccc(Cl)cc2)CC1` (stereo not drawn), the “hERG current change (%, negative = inhibition) at 10uM” value was -1.73%.
To `O=S(=O)(Nc1cccc(-c2cn3cccnc3n2)c1)c1ccc(Cl)cc1` belongs 16.4%; to `CCOc1ccc(OCCC(=O)N2CCN(S(=O)(=O)c3cccc(F)c3)CC2)cc1`, -62.4%; to `CCOC(=O)C1C(=O)C=C(c2ccc(Br)cc2)CC1c1ccco1` (stereo not drawn), -23.2%.
With `O=C(CCCc1ccccc1)N1CCc2ccccc21`, the “hERG current change (%, negative = inhibition) at 10uM” value is given as 10.1%.
To `O=C(CN1CCN(S(=O)(=O)c2ccc(Br)cc2)CC1)Nc1ccc(F)cc1F` belongs -73.5%; to `CN1CCN(c2ccc(NC(=S)NC(=O)c3cccc4c(Cl)cccc34)cc2)CC1`, 0.63%.
Regarding `COc1ccc(C(=O)N/C(=C\c2cc(OC)c(OC)cc2[N+](=O)[O-])C(=O)NCCO)cc1`, the “hERG current change (%, negative = inhibition) at 10uM” value is 17.3%.
Turning to `CCCn1c(=N)n(CC(O)c2ccco2)c2ccccc21.Cl` (stereo not drawn), the “hERG current change (%, negative = inhibition) at 10uM” value came to -43.8%.
For `CCc1nc(NCCCCCO)c2nnn(Cc3ccccc3F)c2n1` the value was -28.8%; for `CCC(=O)c1ccc(N2CCN(C(=O)c3ccccc3F)CC2)c(F)c1`, -20.7%.
For `Cc1ccc(S(=O)(=O)N(C)c2nc3ccccc3[nH]c2=S)cc1` the value was 4.41%.
To `Cc1cc(NC(=O)CN2CCN(S(=O)(=O)c3ccc4ccccc4c3)CC2)no1` belongs -14.7%; to `CC1(C)Cc2c(sc(NC(=O)c3ccc(Br)o3)c2C#N)CO1`, 16.6%; to `Cc1cc(C)nc(SCC(=O)N/N=C/c2ccc3c(c2)OCO3)n1`, 8.05%.
As for `O=C(c1ccc(F)cc1)N1CCN(c2ccc([N+](=O)[O-])cc2-n2cccc2)CC1`, the “hERG current change (%, negative = inhibition) at 10uM” value is recorded as -65%.
For `CN(C(=O)Cc1c(C(=O)O)n(C)c2ccccc12)c1ccc(F)cc1` the value was 19.8%; for `C/C=C/c1ccc(OCCOc2cccc3cccnc23)c(OC)c1`, 20.3%.
For `CC12CCC(=O)N1C(C(=O)N1CCN(S(=O)(=O)c3ccc(F)c(F)c3)CC1)CS2` (stereo not drawn) the value was -53.7%; for `CN1CCN(Cc2nc(Cc3cccc(F)c3)no2)CC1c1ccccc1` (stereo not drawn), -18.2%; for `O=C(O)CC1(CC(=O)NCc2ccc(Cl)cc2)CCCCC1`, 8.75%.
To `Cc1ccc(C)c(N2CCN(CCN3CCCCC3)CC2)c1.Cl` belongs -3.6%; to `CN(C)N=Nc1ccc(S(=O)(=O)N2CCSC2C(=O)O)cc1` (stereo not drawn), 2.21%; to `Cc1ccc(Cl)c(OC(=O)c2nn(C(C)C)c(=O)c3ccccc23)c1`, -2.19%.
In the case of `O=[N+]([O-])c1ccc(N2CCN(C(=S)Nc3ccc(F)cc3)CC2)cc1`, the “hERG current change (%, negative = inhibition) at 10uM” value is -44.4%.
To `COc1cc(COCC(O)CN2CCCCC2C)cc(OC)c1OC.Cl` (stereo not drawn) belongs 20.6%; to `Cc1cc(=O)oc2c(C)c(OCC(=O)N3CCN(C(=O)C4COc5ccccc5O4)CC3)ccc12` (stereo not drawn), -50.4%; to `COc1ccc(-c2sc(Nc3ccccc3)n[n+]2-c2ccccc2)cc1Br.[Cl-]`, -48.7%.
To `Cc1nn(CCCC(=O)O)c(C)c1[N+](=O)[O-]` belongs 12.3%.
Regarding `C/C(=C1/SC(=S)N(CCC(=O)O)C1=O)c1ccc(O)cc1`, the “hERG current change (%, negative = inhibition) at 10uM” value came out at 9.74%.
For `COc1ccc(CCNC(=O)c2ccc(Cl)c(S(=O)(=O)N3CCCCCC3)c2)cc1` the value was -34.2%; for `C/C=C\C(=O)Nc1cccc(C2=NOC3(C2)C[C@@H](C(N)=O)N(C(=O)CCCCC)C3)c1` (stereo partly drawn), -31%.
Regarding `Cc1ccc(S(=O)(=O)N2CCN(CCNC(=O)C(=O)NCc3ccccc3)CC2)cc1`, the “hERG current change (%, negative = inhibition) at 10uM” value was 5.65%.
To `C=CCn1c(SCC(=O)N(C)C2CCS(=O)(=O)C2)nnc1-c1ccccc1` (stereo not drawn) belongs 16.8%; to `CC(C)C(=O)N(Cc1ccc2c(c1)OCO2)Cc1ccccn1.Cl`, -7.53%.
On to `CCOc1ccc2nc(COC(=O)c3cccs3)c(C(=O)c3ccccc3)[n+]([O-])c2c1`, for which the “hERG current change (%, negative = inhibition) at 10uM” value is reported as 6.46%.
On to `CC(Oc1ccc(F)cc1)C(=O)Nc1cc(S(=O)(=O)N2CCCCC2)ccc1N1CCOCC1` (stereo not drawn), for which the “hERG current change (%, negative = inhibition) at 10uM” value is -5.21%.
`CC(C)n1c(SCc2cc(=O)[nH]c3ccccc23)nc2c1c(=O)n(C)c(=O)n2C`: the “hERG current change (%, negative = inhibition) at 10uM” value is recorded as -7.13%.
For `COc1ccc(OC)c(NC(=O)COC(=O)c2ccc(S(=O)(=O)N3CCOCC3)cc2)c1` the value was -15.3%; for `CCOC(=O)C1(CCCc2ccccc2)CCN(C(=O)c2ccoc2)CC1`, -54.3%; for `OCC1(CCOc2ccccc2)CCN(Cc2cccn2-c2ncccn2)CC1`, -82.2%.
As for `O=C(c1c[nH]c2ccccc12)N1CCOCC1`, the “hERG current change (%, negative = inhibition) at 10uM” value is 8.48%.
Consider `CCN(CC(=O)NCc1cccs1)C(=O)CCCOc1ccccc1`, for which the “hERG current change (%, negative = inhibition) at 10uM” value is on record as -35.2%.
In the case of `COc1ccccc1N1CCN(C(=O)CNC(=O)c2cn(-c3ccccc3OC)c(=O)c3ccccc23)CC1`, the “hERG current change (%, negative = inhibition) at 10uM” value is given as -15.6%.
To `OC(CNCc1ccccc1)COc1ccccc1` (stereo not drawn) belongs -11.9%.
For the molecule `COc1ccc(OCc2nnc(SCC(=O)Nc3cccc(C(C)=O)c3)o2)cc1`, the “hERG current change (%, negative = inhibition) at 10uM” value is listed as 4.32%.
For `CC1(C)Cc2c(c(N3CCOCC3)nc3sc4c(NN)ncnc4c23)CS1` the value was -5.43%; for `CC(=O)Nc1nc(-c2cccc3ccccc23)cs1`, -9.32%.
For the molecule `CCCn1c(SCC(=O)Nc2nnc(C)s2)nnc1-c1ccoc1C`, the “hERG current change (%, negative = inhibition) at 10uM” value is 3.4%.
For `O=C(CN1CCN(c2ccccc2O)CC1)Nc1ccc([N+](=O)[O-])cc1Br` the value was -6.3%; for `COc1cccc(CN(C)C(=O)c2cccc(OCc3ccccc3)c2)c1`, 13.1%.
To `O=C(CCCN1C(=O)/C(=C/c2ccc(F)cc2)SC1=S)NCCCn1ccnc1` belongs -71%.
For `COc1ccc(C(=O)NCCC2=CCCCC2)cc1OC1CCN(C(C)C)CC1` the value was -78.1%; for `CCCCNC(=O)CSc1nc2ccccc2n1S(=O)(=O)c1ccc(Br)cc1`, -0.913%.
For `Clc1ccc(OCC#CCN2CCCCCC2)cc1.O=C(O)C(=O)O`, the “hERG current change (%, negative = inhibition) at 10uM” value worked out at -34.7%.
For `COc1ccc(CCNC(=O)CSc2ccc3nnc(CCNC(=O)c4ccccc4)n3n2)cc1OC` the value was 6.1%.
Regarding `CCc1ccc(CN(C)C(=O)CCc2nc3ccccc3n(-c3ccc(OC)cc3)c2=O)cc1`, the “hERG current change (%, negative = inhibition) at 10uM” value is recorded as -0.36%.
With `Cc1cc(C)cc(OCC(=O)N2N=C(c3cccnc3)CC2(O)C(F)(F)F)c1` (stereo not drawn), the “hERG current change (%, negative = inhibition) at 10uM” value came out at -15.3%.
Turning to `CCOc1ccc(S(=O)(=O)N2CCC(C(=O)NC3CCCCC3)CC2)cc1`, the “hERG current change (%, negative = inhibition) at 10uM” value worked out at 18.3%.
Take `Cc1ccc(S(=O)(=O)N2CCCC2CNC(=O)c2ccccc2)cc1` (stereo not drawn): the “hERG current change (%, negative = inhibition) at 10uM” value is recorded as -9.34%.
Regarding `CC(Sc1nc2ccccc2c(=O)n1CC1CCCO1)C(=O)NC(C)c1ccccc1` (stereo not drawn), the “hERG current change (%, negative = inhibition) at 10uM” value is on record as -5.01%.
In the case of `CS(=O)(=O)O.NC(=Nc1ccccc1)NC(=O)c1nc(Cl)c(N)nc1N`, the “hERG current change (%, negative = inhibition) at 10uM” value is on record as -50%.
Turning to `CCCCNC(=O)c1cn(C)c2ccc(S(=O)(=O)N3CC(C)CC(C)C3)cc2c1=O` (stereo not drawn), the “hERG current change (%, negative = inhibition) at 10uM” value was 1.55%.
As to `COc1ccc(Cl)cc1NC(=O)CN(C)C(=O)c1ccc2c(c1)CC(c1ccccc1)OC2=O` (stereo not drawn), the “hERG current change (%, negative = inhibition) at 10uM” value is -41.8%.
To `Cl.NC1=NC2(CCCCC2)N(c2cccc(Cl)c2)C(N)=N1` belongs 27.9%; to `Cc1ccccc1NC(=O)C(C)O/N=C/c1cccc([N+](=O)[O-])c1` (stereo not drawn), -38.7%.
For `O=C(CN1CCN(C(=O)N2CCOCC2)CC1)Nc1cc(Cl)ccc1Cl` the value was -59.9%; for `C/C(=N\NC(=O)C(C)Sc1ccccc1)c1ccc([N+](=O)[O-])cc1` (stereo not drawn), -3.27%; for `CC(=O)NN1C(=O)/C(=C\c2ccc(Cl)cc2)SC1=S`, 0.662%.
For `Cc1cc(C)c(C#N)c(N2CCN(C(=O)C3COc4ccccc4O3)CC2)n1` (stereo not drawn) the value was -75.4%; for `Cc1ccc(OCC(=O)N2CCN(C3CCC(c4ccccc4)CC3)CC2)cc1.O=C(O)C(=O)O` (stereo not drawn), -62.8%.
For `COc1ccc(C(CNC(=O)c2ccco2)N2CCCCC2)cc1` (stereo not drawn), the “hERG current change (%, negative = inhibition) at 10uM” value was -5.74%.
For `CCN(CC)c1nc(Nc2ccc([N+](=O)[O-])cc2)nc(N(CC)CC)n1` the value was 11.1%.
To `O=[N+]([O-])c1ccc(S(=O)(=O)NCC(c2cccnc2)N2CCc3ccccc3C2)cc1` (stereo not drawn) belongs -35.6%.
